From PubChem BioAssay
Calls of active or inactive are those of the source.

How the values were obtained:
[1] = tested on: PRMT1 (protein arginine N-methyltransferase 1); assay: small molecules binding arginine methyltransferase PRMT1 – biochemical, small-molecule microarray, 635 nm fluorescence, primary screen (AID 1088); settings: higher = more signal;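 further: binding of Prmt1 protein to compounds spotted on small-molecule microarray slides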
[2] = growth effects on S. cerevisiae YJM789 – YJM789 clinical isolate, OD600, 24 h, basal, primary screen (AID 1089); settings: higher = more signal, called active from +8 up or from −8 down;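 further: growth of clinical yeast isolate S. cerevisiae YJM 789 seeded 1000 cells per well; test concentration not given here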
[3] = S. pombe growth modifiers, basal conditions – strain 972, OD600, 24 h, no modulator, primary screen (AID 1090);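 further: basal condition with compound alone and no growth modifier present; test concentration not given here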; settings: S. pombe 972 growth, higher = more signal, called active from +8 up or from −8 down
[4] = budding yeast growth modifiers under rapamycin – strain BY4716, OD600, 96 h, primary screen (AID 1091); further: test concentration not given here; settings: S. cerevisiae BY4716 + rapamycin, higher = more signal, called active from +8 up or from −8 down
[5] = target: Torsin-1A-interacting protein 2 (Homo sapiens) (UniProt Q8NFQ8); assay: small molecules binding lysate-expressed LULL1 – cell lysate, human LULL1 lysate, 635/667 nm fluorescence, primary screen (AID 1092); settings: small-molecule microarray, hLULL1 lysate binding, 635 nm fluorescence; higher = more signal;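 further: probe is lysate of COS7 cells overexpressing human LULL1; score merges per-feature 667 nm fluorescence with signal-to-noise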
[6] = optical density change of DRC41 E. coli – strain DRC41, OD650, 24 h, E. coli filamentation project, primary screen (AID 1093);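 further: MC1000 strain lacking acrAB efflux and sulA so SOS filamentation is blocked; test concentration not given here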; settings: E. coli DRC41 growth, higher = more signal, called active from +8 up or from −8 down
[7] = probe aLefty2 binding to arrayed compounds – biochemical, biotinylated probe, 635/667 nm fluorescence, primary screen (AID 1094); settings: small-molecule microarray, higher = more signal;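 further: score merges spot fluorescence near 667 nm with spot signal-to-noise ratio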
[8] = tested on: Noggin (protein binding on small-molecule microarray); assay: small molecules binding Noggin protein – biochemical, 635/667 nm fluorescence, primary screen (AID 1095); settings: 635 nm fluorescence, higher = more signal;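 further: score merges 667 nm feature fluorescence with signal to noise over triplicate slides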
[9] = target: Neurogenic locus notch homolog protein 3 (Homo sapiens) (UniProt Q9UM47); assay: small molecules binding NOTCH3 protein – biochemical, 635/667 nm fluorescence, primary screen (AID 1096); settings: small-molecule microarray, 635 nm fluorescence, higher = more signal
[10] = probe aEGFR binding to arrayed compounds – biochemical, biotinylated probe, 635/667 nm fluorescence, primary screen (AID 1097); settings: small-molecule microarray, higher = more signal;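 further: probe is a biotinylated anti-EGFR antibody binding compounds printed on slides; score combines fluorescence near 667 nm and signal to noise of each spot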

Sequence of Torsin-1A-interacting protein 2 (Homo sapiens) (Q8NFQ8 whole entry, looked up): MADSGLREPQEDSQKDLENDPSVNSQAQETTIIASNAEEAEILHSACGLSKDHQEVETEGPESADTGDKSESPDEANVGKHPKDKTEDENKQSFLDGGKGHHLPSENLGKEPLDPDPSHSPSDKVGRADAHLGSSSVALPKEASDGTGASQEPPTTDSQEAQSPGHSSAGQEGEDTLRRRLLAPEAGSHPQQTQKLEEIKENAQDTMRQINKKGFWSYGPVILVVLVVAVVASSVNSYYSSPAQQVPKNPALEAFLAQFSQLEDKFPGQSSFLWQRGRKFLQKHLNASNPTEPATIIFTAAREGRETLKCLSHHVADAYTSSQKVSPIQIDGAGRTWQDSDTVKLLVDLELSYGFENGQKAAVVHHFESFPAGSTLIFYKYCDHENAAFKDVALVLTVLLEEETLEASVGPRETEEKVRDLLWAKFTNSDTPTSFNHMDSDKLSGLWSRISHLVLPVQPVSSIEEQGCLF
Sequence of Neurogenic locus notch homolog protein 3 (Homo sapiens) (Q9UM47 whole entry, looked up): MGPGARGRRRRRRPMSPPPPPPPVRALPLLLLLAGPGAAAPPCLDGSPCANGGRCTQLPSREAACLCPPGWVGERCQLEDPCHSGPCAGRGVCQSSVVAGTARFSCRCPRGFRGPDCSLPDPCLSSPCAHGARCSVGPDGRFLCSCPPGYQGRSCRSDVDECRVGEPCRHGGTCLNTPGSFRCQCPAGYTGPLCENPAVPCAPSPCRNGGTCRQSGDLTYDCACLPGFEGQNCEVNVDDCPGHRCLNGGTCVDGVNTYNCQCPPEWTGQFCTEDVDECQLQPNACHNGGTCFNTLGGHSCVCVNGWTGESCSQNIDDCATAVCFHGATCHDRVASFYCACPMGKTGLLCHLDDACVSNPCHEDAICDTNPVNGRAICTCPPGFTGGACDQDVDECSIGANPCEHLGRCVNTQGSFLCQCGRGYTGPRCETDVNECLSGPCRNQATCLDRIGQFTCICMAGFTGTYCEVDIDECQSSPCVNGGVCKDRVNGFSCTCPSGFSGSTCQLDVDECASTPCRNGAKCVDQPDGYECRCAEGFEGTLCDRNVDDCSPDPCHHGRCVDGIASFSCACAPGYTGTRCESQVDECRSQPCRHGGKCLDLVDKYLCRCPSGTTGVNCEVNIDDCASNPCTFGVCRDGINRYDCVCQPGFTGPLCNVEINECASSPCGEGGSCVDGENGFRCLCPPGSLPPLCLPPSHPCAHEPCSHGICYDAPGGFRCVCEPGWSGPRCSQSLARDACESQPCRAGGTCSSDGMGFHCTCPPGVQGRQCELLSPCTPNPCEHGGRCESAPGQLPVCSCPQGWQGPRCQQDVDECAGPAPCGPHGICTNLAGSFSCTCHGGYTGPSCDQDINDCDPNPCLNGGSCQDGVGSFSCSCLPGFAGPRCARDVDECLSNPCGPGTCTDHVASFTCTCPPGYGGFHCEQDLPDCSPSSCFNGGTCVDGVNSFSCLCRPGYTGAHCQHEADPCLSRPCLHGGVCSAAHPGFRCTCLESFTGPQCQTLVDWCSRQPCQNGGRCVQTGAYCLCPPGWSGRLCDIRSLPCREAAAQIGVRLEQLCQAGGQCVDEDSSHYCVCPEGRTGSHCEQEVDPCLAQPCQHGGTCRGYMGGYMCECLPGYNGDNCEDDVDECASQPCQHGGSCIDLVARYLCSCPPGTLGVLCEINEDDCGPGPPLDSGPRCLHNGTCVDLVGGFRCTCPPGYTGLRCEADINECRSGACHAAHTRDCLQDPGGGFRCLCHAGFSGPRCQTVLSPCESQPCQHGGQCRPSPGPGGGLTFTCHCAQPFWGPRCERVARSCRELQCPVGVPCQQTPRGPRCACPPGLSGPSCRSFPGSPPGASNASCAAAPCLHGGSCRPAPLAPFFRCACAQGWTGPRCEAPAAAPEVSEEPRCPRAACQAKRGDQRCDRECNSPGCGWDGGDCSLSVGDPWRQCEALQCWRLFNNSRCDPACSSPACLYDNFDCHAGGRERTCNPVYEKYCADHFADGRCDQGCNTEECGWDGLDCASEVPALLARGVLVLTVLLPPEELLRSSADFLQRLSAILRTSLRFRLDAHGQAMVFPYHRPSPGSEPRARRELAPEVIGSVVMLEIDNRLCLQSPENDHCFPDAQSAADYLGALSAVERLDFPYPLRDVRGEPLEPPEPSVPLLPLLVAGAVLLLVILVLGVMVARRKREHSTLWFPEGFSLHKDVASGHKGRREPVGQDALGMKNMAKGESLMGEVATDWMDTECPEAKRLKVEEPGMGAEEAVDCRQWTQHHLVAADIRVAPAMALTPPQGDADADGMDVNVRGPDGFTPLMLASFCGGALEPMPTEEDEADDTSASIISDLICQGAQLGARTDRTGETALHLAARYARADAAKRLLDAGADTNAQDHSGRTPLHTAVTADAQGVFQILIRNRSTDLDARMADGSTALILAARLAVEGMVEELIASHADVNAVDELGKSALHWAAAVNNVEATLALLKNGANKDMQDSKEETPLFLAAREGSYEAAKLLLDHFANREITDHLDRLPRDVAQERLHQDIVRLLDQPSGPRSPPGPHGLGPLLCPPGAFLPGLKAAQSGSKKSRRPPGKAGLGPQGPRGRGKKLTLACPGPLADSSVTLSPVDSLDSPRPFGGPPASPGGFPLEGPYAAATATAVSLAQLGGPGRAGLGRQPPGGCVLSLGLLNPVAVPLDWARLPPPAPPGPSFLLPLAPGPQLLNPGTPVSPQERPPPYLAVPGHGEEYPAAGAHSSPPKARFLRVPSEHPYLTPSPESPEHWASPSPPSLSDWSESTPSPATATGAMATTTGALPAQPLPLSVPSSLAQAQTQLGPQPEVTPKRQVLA

SMILES | composite z-score [1] | z-score [2] | z-score [3] | z-score [4] | composite z-score [5] | z-score [6] | composite z-score [7] | composite z-score [8] | composite z-score [9] | composite z-score [10]
CC(C)(C)OC(=O)CC[C@@]1(C(N)=O)N=C(c2ccc(OCCCO)cc2)O[C@@H]1c1ccccc1N=[N+]=[N-] | 1.16 | 0.745 (inactive) | -0.86 (inactive) | -0.579 (inactive) | 3.41 | 0.77 (inactive) | 0.0539 | 0.465 | 0.976 | -0.019
O=C1O[C@@H](c2ccccc2)[C@@H](c2ccccc2)N2[C@@H](c3ccc(O)cc3)[C@]3(C(=O)Nc4ccccc43)[C@@H](C(=O)N3CCCCCCC3)[C@H]12 | 1.54 | 0.964 (inactive) | 0.295 (inactive) | 1.9 (inactive) | 4.32 | 0.271 (inactive) | 1.54 | 0.589 | 0.896 | 1.13
O=C1OCC=C[C@H]2OC34C=CCN(c5ccc6ccccc6c5)C(=O)[C@H]3N(CCO)C(=O)[C@@H]4[C@@H]12 (stereo not given in full) | 0.491 | 0.689 (inactive) | 0.0739 (inactive) | -0.409 (inactive) | 0.951 | -0.746 (inactive) | -0.0841 | -1.58 | -0.127 | -0.281
Cc1ccc(S[C@]2(C(=O)NCC(F)(F)F)CC(=O)N(C3Cc4ccccc4C3)[C@@H]2c2ccc(CO)cc2I)cc1 | -0.535 | 0.0775 (inactive) | -0.967 (inactive) | 1.81 (inactive) | 1.18 | -0.701 (inactive) | 0.157 | -0.883 | -1.08 | -0.255
CC(c1ccccc1)C(O)C1C=CC2C(=O)N(c3ccccc3)C(=O)C2N1Nc1ccccc1F (stereo not given) | 1.26 | -1.11 (inactive) | 1.15 (inactive) | -1.99 (inactive) | 2.87 | 0.198 (inactive) | 0.0841 | -0.138 | 1.14 | -0.0192
CCCC[C@@H]1C[C@H]1[C@@H](NC(=O)c1ccccc1)c1ccc(-c2ccccc2)cc1 | 0.409 | -2.02 (inactive) | 0.256 (inactive) | 2.7 (inactive) | 2.3 | -0.947 (inactive) | -0.12 | 0.364 | 0.496 | -0.117
C=CCOC(=O)[C@@H]1[C@H]2C(=O)O[C@H](c3ccccc3)[C@H](c3ccccc3)N2[C@H](c2ccc(OCCOC(=O)[C@H]3C[C@H]4C(=O)N[C@@H](Cc5ccccc5)C(=O)N4[C@H]3c3ccc(O)cc3)cc2)[C@@]12C(=O)Nc1ccc(I)cc12 | 1.54 | 2.61 (inactive) | -1.76 (inactive) | 0.88 (inactive) | 1.83 | -1.96 (inactive) | -0.0879 | 0.906 | 1.09 | 0.128
C=C(COC)C(=O)CC[C@@H](OC(=O)c1ccccc1-c1ccccc1C(=O)O)c1ccc(CO)o1 | 1.38 | -24.5 (active) | -20.5 (active) | -4.45 (inactive) | 2.4 | -0.177 (inactive) | -0.215 | 1.63 | 0.314 | -0.0512
[N-]=[N+]=NCc1ccccc1C[C@]1(C(=O)NCC(O)CO)COC(c2ccc(OCCCO)cc2)=N1 (stereo not given in full) | 0.638 | -0.319 (inactive) | -3.05 (inactive) | 0.113 (inactive) | 2.54 | 1.34 (inactive) | 0.841 | -0.185 | -0.172 | 0.204
C[C@]1(C(=O)NCC(F)(F)F)c2ccccc2C(=O)N(Cc2cc(F)cc(C(F)(F)F)c2)[C@H]1c1ccc(CO)cc1 | 1.38 | 0.49 (inactive) | -0.936 (inactive) | -0.563 (inactive) | 2.67 | -0.951 (inactive) | 0.341 | -0.16 | -0.255 | 0.52
Cc1ccc(N2C(=O)c3ccccc3[C@](C)(C(=O)NCCN3CCOCC3)[C@@H]2c2ccc(CO)cc2)nc1 | -0.405 | 0.0623 (inactive) | -0.822 (inactive) | -0.324 (inactive) | 1.04 | -1.4 (inactive) | 0.0216 | -1.02 | -1.74 | -0.312
C=C(C(=O)CC[C@H](OC(=O)c1cccnc1)c1ccccc1OCCO)C(C)C | 1.53 | -2.6 (inactive) | -0.267 (inactive) | -0.598 (inactive) | 1.58 | -0.0377 (inactive) | 0.0692 | 1.71 | 0.423 | 0.0004
COC(=O)[C@@]1(Cc2ccc(F)cc2)[C@H]2c3cc(C(=O)N4CCCC4)n(Cc4ccc(Cl)c(C(F)(F)F)c4)c3C[C@H]2CN1C(=O)c1ccccc1 | 0.444 | 0.307 (inactive) | 2.12 (inactive) | 3.84 (inactive) | 3.26 | -0.482 (inactive) | 1.12 | -0.21 | 1.07 | 0.915
C=CCN1C(=O)[C@@]2(O[C@@H](CCO)[C@H]([Si](C)(C)c3ccc(OC)cc3)[C@H]2C)c2cc(NC(C)=O)ccc21 | 1.15 | 0.0173 (inactive) | -1.67 (inactive) | -0.741 (inactive) | 1.96 | -0.203 (inactive) | -0.0231 | 1.23 | 0.725 | 0.118
CCN(CC)c1ccc(N2CC=CC34O[C@@H]5C=CCCOC(=O)C5[C@H]3C(=O)N(CCCO)[C@@H]4C2=O)cc1 (stereo not given in full) | -0.664 | -0.452 (inactive) | -0.983 (inactive) | -0.282 (inactive) | -1.02 | 1.87 (inactive) | -0.122 | 0.232 | -0.155 | -0.162
